# Laboratory results reported in ChEMBL document CHEMBL3433997, “St. Jude Leishmania screening dataset” (2016).
# Target: Solute carrier family 2, facilitated glucose transporter member 1 (Homo sapiens) (UniProt P11166)
# Assay: ST_JUDE_LEISH: Cytotoxicity at 2uM final concentration against transgenic Leishmania Mexicana promastigotes LmGLUT1 that are glucose transport deficient and complemented with the human glucose transporter GLUT1. Activity is measured by DNA content using SYBR green in vitro
# Format: functional
# Sequence of Solute carrier family 2, facilitated glucose transporter member 1 (Homo sapiens) (P11166 whole entry): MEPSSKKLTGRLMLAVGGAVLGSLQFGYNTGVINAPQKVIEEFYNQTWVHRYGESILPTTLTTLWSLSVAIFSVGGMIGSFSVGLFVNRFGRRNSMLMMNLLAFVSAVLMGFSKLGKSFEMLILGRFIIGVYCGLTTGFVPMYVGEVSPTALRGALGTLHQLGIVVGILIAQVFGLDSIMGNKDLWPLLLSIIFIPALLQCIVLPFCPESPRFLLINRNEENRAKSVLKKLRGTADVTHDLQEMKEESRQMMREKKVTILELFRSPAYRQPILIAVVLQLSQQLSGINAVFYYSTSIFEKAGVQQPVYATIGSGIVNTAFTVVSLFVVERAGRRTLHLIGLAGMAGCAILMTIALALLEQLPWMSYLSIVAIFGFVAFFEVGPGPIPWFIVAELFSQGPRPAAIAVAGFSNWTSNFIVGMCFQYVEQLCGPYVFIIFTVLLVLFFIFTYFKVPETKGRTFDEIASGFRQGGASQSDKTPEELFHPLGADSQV
row,SMILES,inhibition [%]
1,Cc1ccc(C(=O)NC2CC2)cc1-c1ccc2c(cnn2S(=O)(=O)c2ccc(F)cc2)c1,3.39
2,c1ccc2[nH]c(-c3ccc(-c4ccc(CN5CCCCC5)cc4)s3)nc2c1,0.97
3,CN1CCC(N(Cc2ccc(N3CCN(Cc4c[nH]c5ccc(Cl)cc45)CC3)nc2)C2CC2)CC1,9.81
4,OCCc1ccc(Nc2nccc(-c3nnc4ccccn34)n2)cc1,6.85
5,CC(C)(C)c1nn(-c2ccccc2)c2[nH]c(=O)c(CNCc3ccc4c(c3)OCO4)cc12,6.79
6,NS(=O)(=O)c1cccc(-c2ccc3nccc(-c4cccc(S(N)(=O)=O)c4)c3c2)c1,2.86
7,Cc1c[nH]c(-c2cccc(C(=O)NC3CCC(CCN4CCc5ccc(C#N)cc5CC4)CC3)c2)n1 (stereo not drawn),2.16
8,c1cc(CN2CCC(CCN3CCCCC3)CC2)cc(-c2csc(-c3nc4ccccc4[nH]3)c2)c1,7.93
9,Cc1c(CNCCCNc2cc(=O)c3ccccc3[nH]2)sc(-c2ccco2)c1Br,14.4
10,CNc1nc(N/N=C/c2cc3c(cc2[N+](=O)[O-])OCO3)nc(Nc2cccc(C(F)(F)F)c2)n1,6.24
11,COc1ccc(-c2ccc3c(-c4ccc(F)cc4)cnc(N)c3c2)cn1,-1.25
12,Cc1ccc(C)c(NC(=O)NC2CCN(c3ccnc(Nc4ccc(F)cc4)n3)C2)c1 (stereo not drawn),-2.45
13,COc1ccccc1CCNc1nc(C)cc(N[C@@H](Cc2ccccc2)C(=O)NCc2cccs2)n1,2.42
14,O=C(Nc1ccccc1F)NC1CCN(c2ccnc(Nc3ccc(F)cc3)n2)C1 (stereo not drawn),0.46
15,Cc1cc(NC2CCN(CC3CCCCC3)CC2)nc(Nc2ccccc2Cl)n1,2.86
16,COc1cc(-c2nc(-c3ccc(C(=O)c4ccc(F)cc4)cc3)c(-c3ccccc3)[nH]2)cc(OC)c1O,3.28
17,COc1cccc(OCC2CCCN(CCCCNC(=O)c3ccc(NC(=O)c4ccc(Cl)cc4)cc3)C2)c1 (stereo not drawn),-2.42
18,COc1cc(NC(=O)/C=C/c2ccccc2OC(F)(F)F)cc(OCCN2CCCCC2)c1,2.6
19,O=[N+]([O-])c1ccc2nc(Nc3ccc(Cl)c(Cl)c3)c(Nc3ccc(Cl)c(Cl)c3)nc2c1,0.54
20,Oc1ccc(CCNCCCCNCCc2ccc(Cl)cc2)cc1O,-1.52
21,COc1ccc2nccc(NCC3(O)CCN(CCc4ccc5c(c4)OCCO5)CC3)c2n1,4.99
22,O=S(=O)(c1ccc2cc[nH]c2c1)N1CCC[C@@H]1CCN1CCC(c2c[nH]c3cnccc23)CC1,3.4
23,CC(C)[C@H](NC(=O)NC1CCC(CCN2C3CCC2CC(OC(=O)C(CO)c2ccccc2)C3)CC1)C(O)(c1ccccc1)c1ccccc1 (stereo partly drawn),3.62

# Target: Hexose transporter 1 (Plasmodium falciparum) (UniProt O97467)
# Assay: ST_JUDE_LEISH: Cytotoxicity at 2uM final concentration against transgenic Leishmania Mexicana promastigotes LmPfHT that are glucose transport deficient and complemented with the Plasmodium falciparum hexose transporter. Activity is measured by DNA content using SYBR green in vitro
# Format: functional
row,SMILES,inhibition [%]
1,Cc1cc(=NN=Cc2cccc(F)c2)c2ccc(F)cc2[nH]1,7.85
2,COc1cc2c(cc1C(F)(F)F)N(C(=O)Nc1cc(-c3ccncc3)cc(-c3cccnc3)c1)CC2,-0.38
3,Cc1cc(F)ccc1-c1nc(NCCCNCCc2ccccc2)nc2c1ccc(=O)n2-c1c(F)cccc1F,5.5
4,Cc1cc(Nc2ccccc2)nc(Nc2ccccc2)n1,8.33
5,Cc1ccc(Nc2nc(C)cc(NC3CC3)n2)cc1,6.75
6,Cn1cnc2c(SCc3ccccc3OCc3ccccc3)ncnc21,5.44
7,COc1ccc2ncc(F)c(CCN3CCC(CNCc4cccc5c4OCO5)CC3)c2n1,1.39
8,CCC(C)CNC(=O)CN1CN(c2ccccc2)C2(CCN(C(=O)c3ccc(Br)cc3)CC2)C1=O (stereo not drawn),-0.13
9,CC(Sc1nc(-c2ccccc2)c(-c2ccccc2)o1)C(=O)NC1CC1 (stereo not drawn),1.75
10,CC(C)N1CCC(Oc2ccc(CN3CCN(C(c4ccccc4)c4ccc(Cl)cc4)CC3)cc2)CC1 (stereo not drawn),3.12
11,Cc1[nH]c(C)c(-c2ccc(OCc3ccc(F)cc3)cc2)c(=O)c1Br,-1.87
12,Cc1cccnc1CNc1nccc2c(C)c(C)[nH]c12,2.33
13,CC(=O)NCCNc1nccc(N2CCc3ncnc(Nc4ccc(OCc5ccccn5)c(Cl)c4)c3C2)n1,1.71
14,CC1CNC(c2ccc(NC(=O)Nc3ccc(C4=NC(C)CN4)cc3)cc2)=N1 (stereo not drawn),5.64
15,COc1ccc2c(=O)c(I)c(C)[nH]c2c1,-1.12
16,CC(=O)Nc1ncc(C(=O)Nc2ccc(-c3cccc(-c4nc5cc(F)ccc5[nH]4)c3)cc2)s1,7
17,CCc1ccc(NC(=O)c2ccc(CN3CCCN(CC4CCCCC4)CC3)cc2)cc1,10.3
18,Cc1ccc(C(=O)NC2CC2)cc1-c1ccc2c(cnn2S(=O)(=O)c2ccc(F)cc2)c1,3.78
19,c1ccc2[nH]c(-c3ccc(-c4ccc(CN5CCCCC5)cc4)s3)nc2c1,0.62
20,CN1CCC(N(Cc2ccc(N3CCN(Cc4c[nH]c5ccc(Cl)cc45)CC3)nc2)C2CC2)CC1,4.81

row,SMILES,inhibition [%]
1,OCCc1ccc(Nc2nccc(-c3nnc4ccccn34)n2)cc1,6.22
2,CC(C)(C)c1nn(-c2ccccc2)c2[nH]c(=O)c(CNCc3ccc4c(c3)OCO4)cc12,3.28
3,NS(=O)(=O)c1cccc(-c2ccc3nccc(-c4cccc(S(N)(=O)=O)c4)c3c2)c1,0.59
4,Cc1c[nH]c(-c2cccc(C(=O)NC3CCC(CCN4CCc5ccc(C#N)cc5CC4)CC3)c2)n1 (stereo not drawn),1.04
5,c1cc(CN2CCC(CCN3CCCCC3)CC2)cc(-c2csc(-c3nc4ccccc4[nH]3)c2)c1,8.75
6,Cc1c(CNCCCNc2cc(=O)c3ccccc3[nH]2)sc(-c2ccco2)c1Br,13.6
7,CNc1nc(N/N=C/c2cc3c(cc2[N+](=O)[O-])OCO3)nc(Nc2cccc(C(F)(F)F)c2)n1,5.94
8,COc1ccc(-c2ccc3c(-c4ccc(F)cc4)cnc(N)c3c2)cn1,-1.33
9,Cc1ccc(C)c(NC(=O)NC2CCN(c3ccnc(Nc4ccc(F)cc4)n3)C2)c1 (stereo not drawn),-0.78
10,COc1ccccc1CCNc1nc(C)cc(N[C@@H](Cc2ccccc2)C(=O)NCc2cccs2)n1,2.49
11,O=C(Nc1ccccc1F)NC1CCN(c2ccnc(Nc3ccc(F)cc3)n2)C1 (stereo not drawn),0.72
12,Cc1cc(NC2CCN(CC3CCCCC3)CC2)nc(Nc2ccccc2Cl)n1,6.27
13,COc1cc(-c2nc(-c3ccc(C(=O)c4ccc(F)cc4)cc3)c(-c3ccccc3)[nH]2)cc(OC)c1O,-0.56
14,COc1cccc(OCC2CCCN(CCCCNC(=O)c3ccc(NC(=O)c4ccc(Cl)cc4)cc3)C2)c1 (stereo not drawn),1.68
15,COc1cc(NC(=O)/C=C/c2ccccc2OC(F)(F)F)cc(OCCN2CCCCC2)c1,1.06
16,O=[N+]([O-])c1ccc2nc(Nc3ccc(Cl)c(Cl)c3)c(Nc3ccc(Cl)c(Cl)c3)nc2c1,1.45
17,Oc1ccc(CCNCCCCNCCc2ccc(Cl)cc2)cc1O,1.57
18,COc1ccc2nccc(NCC3(O)CCN(CCc4ccc5c(c4)OCCO5)CC3)c2n1,4.58
19,O=S(=O)(c1ccc2cc[nH]c2c1)N1CCC[C@@H]1CCN1CCC(c2c[nH]c3cnccc23)CC1,2.78
20,CC(C)[C@H](NC(=O)NC1CCC(CCN2C3CCC2CC(OC(=O)C(CO)c2ccccc2)C3)CC1)C(O)(c1ccccc1)c1ccccc1 (stereo partly drawn),3.92
